Assay results: PubChem BioAssay (NCATS)
Results filed as inconclusive are left out. The source made the active and inactive calls. Calls come from the whole dose curve. Numbered stars: 1 amine (or outer) side, 2 acyl side, 3 side chain; on linkers, the order of the positions; unused ones are H or OH. Bridge positions count the residues as written; N and C are the ends. Square brackets hold non-standard residues; d marks the D form. Peptide text beside a SMILES is read from it. I, II: the chains in the order shown. Actinocin(9to1) = Cc1c2oc3c(C)ccc(C(=O)[*:1])c3nc-2c(C(=O)[*:2])c(N)c1=O; NMeV = CN[C@H](C(=O)O)C(C)C; Sar = CNCC(=O)O

Assay: Confirmatory qHTS to identify inhibitors of SARS-CoV-2 cell entry (AID 1645844); note: nearly all actives have a fitted effect of over 45% in size
Details: SARS-CoV-2 pseudotyped particle cell entry, luciferase; series mostly up to 57.2 µM
Excerpt: Assay Provider: Wei Zheng, Ph.D.
National Center for Advancing Translational Sciences, National Institute of Health, Rockville, MD.
SARS-CoV-2 spike protein, within the viral envelope, mediates viral attachment and infection of host cells. The SARS-CoV-2 spike protein specifically binds to the host receptor ACE2 (Angiotensin-converting enzyme 2). This interaction promotes endocytosis of the viral particle, additional events lead to viral-host cell membrane fusion and release of the viral contents, allowing viral replication.
While SARS-CoV-2 requires BSL-3 facilities for live virus work, pseudotyped partices (PP) that incorporate SARS-CoV-2 spike proteins without replication elements could facilitate studies on viral entry mechanisms in a BSL-2 setting. This PP cell entry assay could also enable screening of small molecule compound libraries in BSL-2 setting to identify inhibitors of SARS-CoV-2 cell entry.
SEQUENCE No. (e.g., 1, 2, 3, etc.); […] (e.g., Cells, Incubation, Reagent, etc.); VALUE and DESCRIPTION.
1. Cells. Seed 1500 HEK293-ACE2 cells (Expi293F with stable expression of human ACE2) in 2 uL/well media (DMEM, 10% FBS, 1x L-glutamine, 1x Pen/Strep, 1 ug/ml puromycin) in white 1536-well assay plates (Greiner #782073).
2. Incubation. Incubate at 37C with 5% CO2 overnight (~16 h).
3. Compounds. Dispense 23 nL/well compounds in DMSO via pin transfer.
4. Incubation. Incubate for 1 hr at 37C 5% CO2.
5. Reagent. Dispense 2 uL/well of SARS-CoV-2-S pseudotyped particles (PP). [a] PPs are produced with murine leukemia virus pseudotyping). [b] SARS-CoV-2-S is Wuhan-Hu-1 sequence (BEI #NR-52420) with C-terminal 19 amino acid truncation.
6. Centrifugation. […]
7. Incubation. Incubate at for 48 hr at 37C 5% CO2
8. Centrifugation. Remove supernatant with gentle centrifugation using a Blue Washer (BlueCat Bio).
9. Reagent. Dispense 4 uL/well of Bright-Glo Luciferase detection reagent (Promega #E2620).
10. Incubation. Incubate for 5 min at room temperature.
11. Detection. Read luminescence signal (Viewlux plate reader, PerkinElmer). Data was normalized with wells containing SARS-CoV-2-S PP as 100%, and wells containing bald PP (no fusion protein) as 0%.
Potency is the fitted concentration of half-maximal effect.

For `Nc1ccn([C@@H]2O[C@H](CO)[C@@H](O)C2(F)F)c(=O)n1`, which Potency is on record?
The Potency was 0.341 µM (active).

Which Potency does the source give for `CC[C@]1(O)C[C@H]2CN(CCc3c([nH]c4ccccc34)[C@@](C(=O)OC)(c3cc4c(cc3OC)N(C=O)[C@H]3[C@@](O)(C(=O)OC)[C@H](OC(C)=O)[C@]5(CC)C=CCN6CC[C@]43[C@@H]65)C2)C1` here?
The Potency was 0.0383 µM (active).

With `O=C1CCc2ccc(OCCCCN3CCN(c4cccc(Cl)c4Cl)CC3)cc2N1` as the molecule, how does the Potency read?
The Potency was 19.2 µM (active).

For `CC(CN1c2ccccc2Sc2ccccc21)N(C)C` (stereo not given), which Potency is on record?
The Potency was 13.6 µM (active).

Which Potency does the source give for `Cc1ccc(NC(=O)c2ccc(CN3CCN(C)CC3)cc2)cc1Nc1nccc(-c2cccnc2)n1` here?
Its Potency is 21.5 µM (active).

For `CC(=O)Oc1ccccc1C(=O)Nc1ncc([N+](=O)[O-])s1`, which Potency is on record?
Its Potency is 3.83 µM (active).

With `Cc1c2oc3c(C)ccc(C(=O)N[C@@H]4C(=O)N[C@H](C(C)C)C(=O)N5CCC[C@H]5C(=O)N(C)CC(=O)N(C)[C@@H](C(C)C)C(=O)O[C@@H]4C)c3nc-2c(C(=O)N[C@@H]2C(=O)N[C@H](C(C)C)C(=O)N3CCC[C@H]3C(=O)N(C)CC(=O)N(C)[C@@H](C(C)C)C(=O)O[C@@H]2C)c(N)c1=O` (I: T[dV]P[Sar][NMeV] / II: T[dV]P[Sar][NMeV]; ester I:1-I:C, II:1-II:C; linker I:N-II:N via Actinocin(9to1)) as the molecule, how does the Potency read?
Its Potency is 0.0764 µM (active).

For `COc1c(C)c2c(c(O)c1C/C=C(\C)CCC(=O)O)C(=O)OC2`, which Potency is on record?
Its Potency is 0.607 µM (active).

With `COC(=O)C1=C(C)NC(C)=C(C(=O)OCC(C)C)C1c1ccccc1[N+](=O)[O-]` (stereo not given) as the molecule, how does the Potency read?
The Potency was 6.07 µM (active).

For `COc1cc(Nc2c(C#N)cnc3cc(OCCCN4CCN(C)CC4)c(OC)cc23)c(Cl)cc1Cl`, which Potency is on record?
Its Potency is 19.2 µM (active).

For `C=C(CC)C(=O)c1ccc(OCC(=O)O)c(Cl)c1Cl`, which Potency is on record?
The Potency was 8.57 µM (active).

With `CC[C@]1(O)C[C@@H]2CN(CCc3c([nH]c4ccccc34)[C@@](C(=O)OC)(c3cc4c(cc3OC)N(C)[C@H]3[C@@](O)(C(=O)OC)[C@H](OC(C)=O)[C@]5(CC)C=CCN6CC[C@]43[C@@H]65)C2)C1` as the molecule, how does the Potency read?
Its Potency is 0.0764 µM (active).

Which Potency does the source give for `COC(c1ccccc1)(c1ccccc1)[C@H](Oc1nc(C)cc(C)n1)C(=O)O` here?
Its Potency is “inactive”.

With `Clc1ccc(COC(Cn2ccnc2)c2ccc(Cl)cc2Cl)cc1` (stereo not given) as the molecule, how does the Potency read?
Its Potency is 9.61 µM (active).

With `CN(C)C(=O)C(CCN1CCC(O)(c2ccc(Cl)cc2)CC1)(c1ccccc1)c1ccccc1` as the molecule, how does the Potency read?
Its Potency is 21.5 µM (active).

Which Potency does the source give for `CCCCNc1ccc(C(=O)OCCOCCOCCOCCOCCOCCOCCOCCOCCOC)cc1` here?
The Potency was 15.2 µM (active).

Which Potency does the source give for `Nc1ncn([C@@H]2O[C@H](CO)[C@@H](O)[C@H]2O)c(=O)n1` here?
Its Potency is 17.1 µM (active).

With `CCc1c2c(nc3ccc(OC(=O)N4CCC(N5CCCCC5)CC4)cc13)-c1cc3c(c(=O)n1C2)COC(=O)[C@]3(O)CC` as the molecule, how does the Potency read?
Its Potency is 0.136 µM (active).

With `CN(C)CCCN1c2ccccc2Sc2ccc(Cl)cc21` as the molecule, how does the Potency read?
Its Potency is 12.1 µM (active).

Which Potency does the source give for `CC(C)(C)C(=O)OCOP(=O)(COCCn1cnc2c(N)ncnc21)OCOC(=O)C(C)(C)C` here?
Its Potency is 0.0086 µM (active).

With `COc1c(C)c2c(c(O)c1C/C=C(\C)CCC(=O)OCCN1CCOCC1)C(=O)OC2` as the molecule, how does the Potency read?
Its Potency is 0.0764 µM (active).

With `CC(=O)[C@]1(O)Cc2c(O)c3c(c(O)c2[C@@H](O[C@H]2C[C@H](N)[C@H](O)[C@H](C)O2)C1)C(=O)c1ccccc1C3=O` as the molecule, how does the Potency read?
Its Potency is 0.0764 µM (active).

Which Potency does the source give for `O=C(O)c1ccc(-n2nc(-c3ccccc3O)nc2-c2ccccc2O)cc1` here?
The Potency was 30.4 µM (active).

With `COc1cccc2c1C(=O)c1c(O)c3c(c(O)c1C2=O)C[C@@](O)(C(=O)CO)C[C@@H]3O[C@H]1C[C@H](N)[C@H](O)[C@H](C)O1` as the molecule, how does the Potency read?
Its Potency is 0.192 µM (active).

For `N[C@@H](Cc1ccc(N(CCCl)CCCl)cc1)C(=O)O`, which Potency is on record?
Its Potency is 0.681 µM (active).

With `CN1CCC(=C2c3ccccc3C=Cc3ccccc32)CC1` as the molecule, how does the Potency read?
The Potency was 8.57 µM (active).

Which Potency does the source give for `O=C1C(=O)c2ccccc2C(O)=C1C1CCC(c2ccc(Cl)cc2)CC1` (stereo not given) here?
Its Potency is 12.1 µM (active).

With `Cc1cn([C@H]2C[C@H](N=[N+]=[N-])[C@@H](CO)O2)c(=O)[nH]c1=O` as the molecule, how does the Potency read?
The Potency was 0.541 µM (active).

Which Potency does the source give for `CC/C(=C(\c1ccccc1)c1ccc(OCCN(C)C)cc1)c1ccccc1` here?
The Potency was 27.8 µM (active).

With `CCC1=C[C@@H]2CN(C1)Cc1c([nH]c3ccccc13)[C@@](C(=O)OC)(c1cc3c(cc1OC)N(C)[C@H]1[C@@](O)(C(=O)OC)[C@H](OC(C)=O)[C@]4(CC)C=CCN5CC[C@]31[C@@H]54)C2` as the molecule, how does the Potency read?
The Potency was 1.48 µM (active).

For `CC(CN(C)C)CN1c2ccccc2CCc2ccccc21` (stereo not given), which Potency is on record?
The Potency was 7.64 µM (active).

For `CO[C@@H](C(=O)N1Cc2[nH]nc(NC(=O)c3ccc(N4CCN(C)CC4)cc3)c2C1)c1ccccc1`, which Potency is on record?
The Potency was 0.482 µM (active).

For `CCCc1cc(=O)[nH]c(=S)[nH]1`, which Potency is on record?
Its Potency is “inactive”.

Which Potency does the source give for `CNCCC(Oc1ccc(C(F)(F)F)cc1)c1ccccc1` (stereo not given) here?
The Potency was 6.81 µM (active).

With `COC(=O)Nc1nc2ccc(C(=O)c3cccs3)cc2[nH]1` as the molecule, how does the Potency read?
The Potency was 0.215 µM (active).
